The text below walks through data of PubChem BioAssay (NCI).

This is part of a sample that, as a whole, favours compounds with a hit. Of some 83,000 tested, about 20% had one in any assay.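 A percent growth of 40 corresponds to 60% growth inhibition; 0 means no net growth; -100 means all cells died. Active threshold: below 10.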 Activity calls are given as the source filed them.

The assay relates to SNB-19 CNS. Briefly: NCI-60 one-dose screen, 48 h (100 = growth as untreated, 0 = no growth, -100 = all killed). The settings on record: 10 µM unless noted.
For the compound `N#C/C(=C\c1ccc(-c2ccc(Cl)c(Cl)c2)o1)c1nc(-c2ccco2)cs1`, the growth is 100% (inactive).
The value for `CC(C)C1=C[C@@]23CC[C@@H]4[C@](C)(CCC[C@@]4(C)C(=O)N4CCCNCC4)[C@H]2C[C@@H]1[C@H]1C(=O)CCC(=O)[C@H]13` was 99.5% (inactive); that for `COc1ccc(CCNc2nc(SC)nc(-c3cccc([N+](=O)[O-])c3)c2C#N)cc1OC` was 71.9% (inactive).
To `Cc1cc(NS(=O)(=O)c2ccc(-c3cnc(C4CC4)o3)cc2)ccc1Cl` belongs 44.3% (inactive); to `COc1ccc(-c2cc(C(=O)N=Nc3c(O)[nH]c4ccc(Br)cc34)no2)cc1`, 92% (inactive).
Take `CCCOc1cc2ccccc2cc1C(=O)Nc1nc(NC)c2c(ccc3nccc32)[nH]1`: the growth is -78.8% (active).
Take `CCCCN(CCCC)CCCn1c(-c2ccccc2)ccc1-c1ccccc1`: the growth was 83.4% (inactive).
To `Cc1nc2ccccc2n1C(=O)C[C@@H]1NC(=S)NC1=O` belongs 98.3% (inactive).
Turning to `N#CCCN=Nc1c(O)[nH]c2ccc([N+](=O)[O-])cc12`, the growth is 100% (inactive).
To `Cc1cc(N2CCOCC2)nc(NCc2cc(Nc3ccnc4cc(Cl)ccc34)ccc2F)n1` belongs -22.9% (active); to `Nc1n[nH]c2ccc([C@@H]3Nc4cc5c(cc4[C@H]4C6CCC(C6)[C@@H]34)C(=O)NC5)cc12` (stereo partly drawn), 28.2% (inactive).
With `c1ccc(-c2c(-c3ccccc3)[n+](Cc3ccc4ccccc4c3)c(-c3ccc(-c4nc5ccccc5s4)cc3)n2Cc2ccc3ccccc3c2)cc1`, the growth was -97.6% (active).
In the case of `C=CC(=O)Nc1cccc(-c2nc(SC)nc(NCc3ccccc3)c2C#N)c1`, the growth is 54.8% (inactive).
